{"source": "PubChem BioAssay (NCI)", "key": {"[1]": {"experiment": "NCI Yeast Anticancer Drug Screen. Data for the wt1 strain (AID 149);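 note: 0% = growth of vehicle-treated wt1 cultures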", "details": "S. cerevisiae wt1 strain (SPY 50644) growth inhibition, hits give high values", "outline": "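wt1 yeast, compound-treated; % growth inhibition vs vehicle control.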"}, "[2]": {"experiment": "NCI Yeast Anticancer Drug Screen. Data for the rad50EPP+ strain (AID 151);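 note: 0% = growth of vehicle-treated control cultures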", "details": "S. cerevisiae rad50 mutant strain, hits give high values", "outline": "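Yeast strain carrying rad50 alteration (rad50EPP+) exposed to compounds; growth inhibition measured relative to vehicle-treated controls.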"}, "[3]": {"experiment": "NCI Yeast Anticancer Drug Screen. Data for the rad50 strain (AID 155);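 note: 0% = growth of vehicle-only cultures of the same strain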", "details": "S. cerevisiae rad50 strain growth inhibition, hits give high values", "outline": "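Genetically altered yeast (DNA repair pathway); compound treatment; growth inhibition vs vehicle ctrl.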"}, "[4]": {"experiment": "NCI Yeast Anticancer Drug Screen. Data for the mec2-1 strain (AID 157)", "details": "S. cerevisiae mec2-1 strain, hits give high values", "outline": "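mec2-1 yeast strain, carrying an alteration in DNA damage repair or cell cycle control, was exposed to compounds; growth inhibition was measured relative to vehicle-treated controls.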"}, "[5]": {"experiment": "NCI Yeast Anticancer Drug Screen. Data for the rad14 strain (AID 159);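 note: 0% = growth of vehicle-treated control cultures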", "details": "S. cerevisiae rad14 strain growth inhibition, hits give high values", "outline": "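Test compounds were applied to a repair-deficient yeast strain. Its growth was then compared with that of cultures given vehicle alone, and inhibition was expressed relative to those controls.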"}, "[6]": {"experiment": "NCI Yeast Anticancer Drug Screen. Data for the sgs1 mgt1 strain (AID 161);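 note: 0% = growth of cultures given vehicle only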", "details": "S. cerevisiae sgs1 mgt1 strain, hits give high values", "outline": "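Compounds are added to genetically altered yeast, and growth is compared with cultures given vehicle alone to give percent inhibition.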"}, "[7]": {"experiment": "NCI Yeast Anticancer Drug Screen. Data for the CLN2oe strain (AID 163);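 note: 0% = growth of vehicle-only control cultures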", "details": "S. cerevisiae CLN2oe strain, hits give high values", "outline": "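Yeast cells carrying a defined cell-cycle control alteration were exposed to test compounds. Growth inhibition was scored against vehicle-treated control cultures.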"}, "[8]": {"experiment": "NCI Yeast Anticancer Drug Screen. Data for the cln2 rad14 strain (AID 165);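 note: 0% = growth equal to vehicle treated cultures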", "details": "S. cerevisiae cln2 rad14 strain, hits give high values", "outline": "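Yeast carrying cln2 and rad14 alterations (cell cycle control and DNA damage repair) were exposed to compounds. Growth inhibition was measured against vehicle-treated controls.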"}, "[9]": {"experiment": "NCI Yeast Anticancer Drug Screen. Data for the bub3 strain (AID 167)", "details": "S. cerevisiae bub3 mutant strain, hits give high values", "outline": "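Yeast carrying a defined mutation is treated with each compound, and growth is compared with that of vehicle-exposed cells to give inhibition.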"}, "[10]": {"experiment": "NCI Yeast Anticancer Drug Screen. Data for the wt2 strain (AID 169);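 note: 0% = growth of vehicle-treated yeast cultures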", "details": "S. cerevisiae wt2 strain growth inhibition, hits give high values", "outline": "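Yeast cells were exposed to test compounds, and growth inhibition was measured relative to vehicle-treated controls.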"}, "[11]": {"experiment": "NCI Yeast Anticancer Drug Screen. Data for the mlh1 strain (AID 171);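 note: 0% = growth of vehicle-treated control cultures of the same strain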", "details": "S. cerevisiae mlh1 strain growth inhibition, hits give high values", "outline": "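Yeast carrying a defined genetic alteration in DNA damage repair or cell cycle control were exposed to test compounds. Growth inhibition was measured relative to vehicle-treated controls.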"}, "[12]": {"experiment": "NCI Yeast Anticancer Drug Screen. Data for the sgs1 strain (AID 173);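 note: 0% = growth of vehicle-only control cultures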", "details": "S. cerevisiae sgs1 mutant, hits give high values", "outline": "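Yeast mutant strains carrying defined defects in DNA damage repair or cell cycle control were exposed to test compounds. Growth inhibition was scored against vehicle-treated controls.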"}, "[13]": {"experiment": "NCI Yeast Anticancer Drug Screen. Data for the mlh1 rad18 strain (AID 175)", "details": "S. cerevisiae mlh1 rad18 strain growth inhibition, hits give high values", "outline": "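Growth inhibition of the yeast strain was measured after compound exposure and expressed relative to vehicle-treated controls. The strain carries defined defects in DNA damage repair.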"}, "[14]": {"experiment": "NCI Yeast Anticancer Drug Screen. Data for the rad18 strain (AID 177)", "details": "S. cerevisiae rad18 mutant growth inhibition, hits give high values", "outline": "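Yeast carrying a defined DNA damage repair alteration were exposed to compounds. Growth inhibition was expressed relative to vehicle-treated controls.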"}, "[15]": {"details": "at 5.0 µM (retest, dose inferred, filed as 0.5)"}, "[16]": {"details": "at 50.0 µM (retest, dose inferred, filed as 5.0)"}}, "note": "About 79,000 compounds went through this panel and 15% of them were active in at least one assay; those are over-represented in the sample as a whole. A number with no mark means an inactive call. Activity calls are given as the source filed them. Cut-off read from the data, not from the text of the source: active = growth inhibition above about 70%; inactive = the rest."}
{"compound": "CCOC(=O)C1=C(C)NC(C)=C(C(=O)OCC)C1c1cccc([N+](=O)[O-])c1", "values": [{"measurement": "growth inhibition", "setting": "[1]; at 1.2 µM", "value": -53, "unit": "%"}, {"measurement": "growth inhibition", "setting": "[1]; at 3.7 µM", "value": -41, "unit": "%"}, {"measurement": "growth inhibition", "setting": "[1]; at 11.0 µM", "value": -22, "unit": "%"}, {"measurement": "growth inhibition", "setting": "[1]; at 33.0 µM", "value": 37, "unit": "%"}, {"measurement": "growth inhibition", "setting": "[1]; at 100.0 µM", "value": "88% (active)"}, {"measurement": "growth inhibition", "setting": "[2]; at 1.2 µM", "value": -54, "unit": "%"}, {"measurement": "growth inhibition", "setting": "[2]; at 3.7 µM", "value": -78, "unit": "%"}, {"measurement": "growth inhibition", "setting": "[2]; at 11.0 µM", "value": -91, "unit": "%"}, {"measurement": "growth inhibition", "setting": "[2]; at 33.0 µM", "value": -93, "unit": "%"}, {"measurement": "growth inhibition", "setting": "[2]; at 100.0 µM", "value": -103, "unit": "%"}, {"measurement": "growth inhibition", "setting": "[3]; at 1.2 µM", "value": -39, "unit": "%"}, {"measurement": "growth inhibition", "setting": "[3]; at 3.7 µM", "value": 0, "unit": "%"}, {"measurement": "growth inhibition", "setting": "[3]; [15]", "value": 34, "unit": "%"}, {"measurement": "growth inhibition", "setting": "[3]; at 11.0 µM", "value": 31, "unit": "%"}, {"measurement": "growth inhibition", "setting": "[3]; at 33.0 µM", "value": 65, "unit": "%"}, {"measurement": "growth inhibition", "setting": "[3]; [16]", "value": "80% (active)"}, {"measurement": "growth inhibition", "setting": "[3]; at 50.0 µM", "value": "90.8% (active)"}, {"measurement": "growth inhibition", "setting": "[3]; at 100.0 µM", "value": "88% (active)"}, {"measurement": "growth inhibition", "setting": "[4]; at 1.2 µM", "value": -36, "unit": "%"}, {"measurement": "growth inhibition", "setting": "[4]; at 3.7 µM", "value": -16, "unit": "%"}, {"measurement": "growth inhibition", "setting": "[4]; [15]", "value": 35, "unit": "%"}, {"measurement": "growth inhibition", "setting": "[4]; at 11.0 µM", "value": -10, "unit": "%"}, {"measurement": "growth inhibition", "setting": "[4]; at 33.0 µM", "value": 30, "unit": "%"}, {"measurement": "growth inhibition", "setting": "[4]; [16]", "value": "76% (active)"}, {"measurement": "growth inhibition", "setting": "[4]; at 50.0 µM", "value": 37.1, "unit": "%"}, {"measurement": "growth inhibition", "setting": "[4]; at 100.0 µM", "value": "83% (active)"}, {"measurement": "growth inhibition", "setting": "[5]; at 1.2 µM", "value": -39, "unit": "%"}, {"measurement": "growth inhibition", "setting": "[5]; at 3.7 µM", "value": -32, "unit": "%"}, {"measurement": "growth inhibition", "setting": "[5]; at 11.0 µM", "value": -17, "unit": "%"}, {"measurement": "growth inhibition", "setting": "[5]; at 33.0 µM", "value": 25, "unit": "%"}, {"measurement": "growth inhibition", "setting": "[5]; at 100.0 µM", "value": "88% (active)"}, {"measurement": "growth inhibition", "setting": "[6]; [15]", "value": -15, "unit": "%"}, {"measurement": "growth inhibition", "setting": "[6]; [16]", "value": 22, "unit": "%"}, {"measurement": "growth inhibition", "setting": "[7]; at 1.2 µM", "value": -31, "unit": "%"}, {"measurement": "growth inhibition", "setting": "[7]; at 3.7 µM", "value": -34, "unit": "%"}, {"measurement": "growth inhibition", "setting": "[7]; at 11.0 µM", "value": -23, "unit": "%"}, {"measurement": "growth inhibition", "setting": "[7]; at 33.0 µM", "value": 31, "unit": "%"}, {"measurement": "growth inhibition", "setting": "[7]; at 100.0 µM", "value": "87% (active)"}, {"measurement": "growth inhibition", "setting": "[8]; [15]", "value": 45, "unit": "%"}, {"measurement": "growth inhibition", "setting": "[8]; [16]", "value": 54, "unit": "%"}, {"measurement": "growth inhibition", "setting": "[9]; at 1.2 µM", "value": -21, "unit": "%"}, {"measurement": "growth inhibition", "setting": "[9]; at 3.7 µM", "value": -5, "unit": "%"}, {"measurement": "growth inhibition", "setting": "[9]; [15]", "value": 29, "unit": "%"}, {"measurement": "growth inhibition", "setting": "[9]; at 11.0 µM", "value": 4, "unit": "%"}, {"measurement": "growth inhibition", "setting": "[9]; at 33.0 µM", "value": 22, "unit": "%"}, {"measurement": "growth inhibition", "setting": "[9]; [16]", "value": 40, "unit": "%"}, {"measurement": "growth inhibition", "setting": "[9]; at 100.0 µM", "value": "73% (active)"}, {"measurement": "growth inhibition", "setting": "[10]; at 1.2 µM", "value": -43, "unit": "%"}, {"measurement": "growth inhibition", "setting": "[10]; at 3.7 µM", "value": -44, "unit": "%"}, {"measurement": "growth inhibition", "setting": "[10]; at 11.0 µM", "value": -13, "unit": "%"}, {"measurement": "growth inhibition", "setting": "[10]; at 33.0 µM", "value": 45, "unit": "%"}, {"measurement": "growth inhibition", "setting": "[10]; at 100.0 µM", "value": "92% (active)"}, {"measurement": "growth inhibition", "setting": "[11]; at 1.2 µM", "value": -74, "unit": "%"}, {"measurement": "growth inhibition", "setting": "[11]; at 3.7 µM", "value": -39, "unit": "%"}, {"measurement": "growth inhibition", "setting": "[11]; at 11.0 µM", "value": -29, "unit": "%"}, {"measurement": "growth inhibition", "setting": "[11]; at 33.0 µM", "value": 51, "unit": "%"}, {"measurement": "growth inhibition", "setting": "[11]; at 100.0 µM", "value": "86% (active)"}, {"measurement": "growth inhibition", "setting": "[12]; at 1.2 µM", "value": -18, "unit": "%"}, {"measurement": "growth inhibition", "setting": "[12]; at 3.7 µM", "value": -14, "unit": "%"}, {"measurement": "growth inhibition", "setting": "[12]; at 11.0 µM", "value": 13, "unit": "%"}, {"measurement": "growth inhibition", "setting": "[12]; at 33.0 µM", "value": 60, "unit": "%"}, {"measurement": "growth inhibition", "setting": "[12]; at 100.0 µM", "value": "86% (active)"}, {"measurement": "growth inhibition", "setting": "[13]; [15]", "value": 30, "unit": "%"}, {"measurement": "growth inhibition", "setting": "[13]; [16]", "value": "75% (active)"}, {"measurement": "growth inhibition", "setting": "[13]; at 50.0 µM", "value": "90.7% (active)"}, {"measurement": "growth inhibition", "setting": "[14]; at 1.2 µM", "value": 5, "unit": "%"}, {"measurement": "growth inhibition", "setting": "[14]; at 3.7 µM", "value": 32, "unit": "%"}, {"measurement": "growth inhibition", "setting": "[14]; at 11.0 µM", "value": 33, "unit": "%"}, {"measurement": "growth inhibition", "setting": "[14]; at 33.0 µM", "value": 60, "unit": "%"}, {"measurement": "growth inhibition", "setting": "[14]; at 100.0 µM", "value": "83% (active)"}]}
